The supplement of paper PMC13380429

The compounds below were run on Vero E6 infected with SARS-CoV-2 (assay: inhibition of SARS-CoV-2 cytopathic effect; higher = more antiviral protection, active = above 15). Details: 833.33 nM; 48 h.

Row | Structure (SMILES) | inhibition of SARS-CoV-2 cytopathic effect
1 | CS(=O)(=O)c1ccc(C2=C(c3ccccc3)C(=O)OC2)cc1 [rofecoxib] | 0.62% (inactive)
2 | CC(C)(C)c1ccc(C(O)CCCN2CCC(C(O)(c3ccccc3)c3ccccc3)CC2)cc1 (stereo not drawn) [terfenadine] | -3.56% (inactive)
3 | CCOC(=O)[C@H](C)C[C@@H](Cc1ccc(-c2ccccc2)cc1)NC(=O)CCC(=O)O [sacubitril] | -3.34% (inactive)
4 | CC(C)N(CCC(=O)c1ccc2ccccc2c1)Cc1ccccc1 | 3.16% (inactive)
5 | O=C(O)CCCO | 1.83% (inactive)
6 | C[C@]12Cc3c[nH]nc3C[C@@H]1CC[C@@H]1[C@@H]2CC[C@@]2(C)[C@H]1CC[C@]2(C)O [stanozolol] | -3.19% (inactive)
7 | O=C(Nc1ccccc1)OCC(CN1CCCCC1)OC(=O)Nc1ccccc1 (stereo not drawn) [diperodon] | -2.3% (inactive)
8 | Cc1c2oc3c(C)ccc(C(=O)N[C@@H]4C(=O)N[C@H](C(C)C)C(=O)N5CCC[C@H]5C(=O)N(C)CC(=O)N(C)[C@@H](C(C)C)C(=O)O[C@@H]4C)c3nc-2c(C(=O)N[C@@H]2C(=O)N[C@H](C(C)C)C(=O)N3CCC[C@H]3C(=O)N(C)CC(=O)N(C)[C@@H](C(C)C)C(=O)O[C@@H]2C)c(N)c1=O [dactinomycin] | -8.77% (inactive)
9 | COc1nc(N)nc2c1ncn2[C@@H]1O[C@H](CO)[C@@H](O)[C@@H]1O [nelarabine] | -0.9% (inactive)
10 | CC1=C(/C=C/C(C)=C/C=C/C(C)=C/C=O)C(C)(C)CCC1 [retinaldehyde] | 6.75% (inactive)
11 | Nc1ccc(S(=O)(=O)NC(=O)c2ccccc2)cc1 [sulfabenzamide] | -0.48% (inactive)
12 | c1coc(-c2nnc3sc(C4CCCCC4)nn23)c1 [cardionogen-1] | -1.37% (inactive)
13 | Cc1ccc(C[N+](C)(C)C)o1 [5-methylfurmethiodide] | -0.84% (inactive)

Same assay, conditions: 10000 nM; 48 h

Row | Structure (SMILES) | inhibition of SARS-CoV-2 cytopathic effect
14 | O=C(Nc1cccnc1)c1cc(-c2ccnc(F)c2)ccc1OCc1ccccc1 | 3.44% (inactive)
15 | COc1ccccc1C(=O)Nc1cccc(NC(=O)c2cccc(C)c2)c1 | 1.77% (inactive)
16 | CCC1(CC)C(=O)C=CNC1=O [pyrithyldione] | -4.46% (inactive)
17 | c1ccc(CCCCN2CCC(c3ccccc3)CC2)cc1 | -0.99% (inactive)
18 | O=c1oc2ccccc2c(O)c1Cc1c(O)c2ccccc2oc1=O [dicoumarol] | 3.32% (inactive)
19 | CC(C)NCC(O)COc1cccc2[nH]c3ccccc3c12 (stereo not drawn) [carazolol] | -4.08% (inactive)
20 | CCN(c1ccccc1)c1cc(=NC)n(C)c(C)n1 | -0.53% (inactive)
21 | CC(C)(O)[C@@H]1[C@H]2OC(=O)[C@@H]1[C@]1(O)C[C@H]3O[C@]34C(=O)O[C@H]2[C@]14C [picrotin] | 3.22% (inactive)
22 | COc1ccc(-c2ccc3c(N4CCOCC4)nc(N4C[C@@H](C)O[C@@H](C)C4)nc3n2)cc1CO | -2.33% (inactive)
23 | O=c1[nH]cnc2c1ncn2[C@H]1CC[C@@H](CO)O1 [didanosine] | -1.54% (inactive)
24 | CC(C)(C)CC(C)(C)c1ccc(O)c(Cc2ccc(Cl)cc2Cl)c1 [clofoctol] | -0.97% (inactive)
25 | O=C(CNC(=O)c1cccc(C(F)(F)F)c1)N[C@@H]1CCN(Cc2ccc(Cl)cc2)C1 [teijin-compound-1] | -4.88% (inactive)
26 | O=C1c2cc(Cl)ccc2OC2CCON12 (stereo not drawn) [seclazone] | 1.99% (inactive)
27 | Nc1ncnc2c1ncn2[C@H]1CC[C@@H](CO)O1 [dideoxyadenosine] | 4.14% (inactive)
28 | Cc1cc(NC(=O)C2=C(O)c3ccccc3S(=O)(=O)N2C)no1 [isoxicam] | -0.72% (inactive)
29 | CCCCCCOc1nsnc1C1=CCCN(C)C1 [xanomeline] | -0.8% (inactive)
30 | COc1cc2c(cc1O)CC[C@@H]1[C@@H]2CC[C@]2(C)[C@@H](O)CC[C@@H]12 [2-methoxyestradiol] | -4.59% (inactive)
31 | Nc1ncnc2c1c(-c1cnc3[nH]ccc3c1)nn2C1CCCC1 | -16.5% (inactive)
32 | O=C(O)c1cn(C2CC2)c2cc(N3CCNCC3)c(F)cc2c1=O [ciprofloxacin] | -2.99% (inactive)
33 | FCc1ccc(OCCOc2ccc(Cl)cc2Cl)c(Cl)n1 | 1.65% (inactive)

Row | Structure (SMILES) | inhibition of SARS-CoV-2 cytopathic effect
34 | CC/C=C(\C(=O)N[C@@H]1C(=O)N2C(C(=O)OCOC(=O)C(C)(C)C)=C(COC(N)=O)CS[C@H]12)c1csc(N)n1 [cefcapene-pivoxil] | -0.26% (inactive)
35 | Nc1nc(=O)c2sc(=O)n([C@@H]3O[C@H](CO)[C@@H](O)[C@H]3O)c2[nH]1 | -1.43% (inactive)
36 | COC(=O)/C=C/C(=O)OCCN1C(=O)CCC1=O [diroximel-fumarate] | 11.3% (inactive)
37 | O=C(O)c1cc2ccccc2s1 | 0.62% (inactive)
38 | CC(C)Oc1ccc(-c2nn([C@@H](C)c3oc4ccc(F)cc4c(=O)c3-c3cccc(F)c3)c3ncnc(N)c23)cc1F | -3.52% (inactive)
39 | CC(C)CNc1ccnc(NCc2csc(-c3ccccc3)n2)n1 | -2.77% (inactive)
40 | CCCCCCCC/C=C\CCCCCCCC(=O)N[C@@H](CO)Cc1ccc(O)cc1 | -2.65% (inactive)
41 | CS(=O)(=O)c1ccc(C2=C(c3ccccc3)C(=O)OC2)cc1 [rofecoxib] | 1.14% (inactive)
42 | CC(C)(C)c1ccc(C(O)CCCN2CCC(C(O)(c3ccccc3)c3ccccc3)CC2)cc1 (stereo not drawn) [terfenadine] | -21.1% (inactive)
43 | CCOC(=O)[C@H](C)C[C@@H](Cc1ccc(-c2ccccc2)cc1)NC(=O)CCC(=O)O [sacubitril] | 2.18% (inactive)
44 | CC(C)N(CCC(=O)c1ccc2ccccc2c1)Cc1ccccc1 | 3.92% (inactive)
45 | O=C(O)CCCO | 1.79% (inactive)
46 | C[C@]12Cc3c[nH]nc3C[C@@H]1CC[C@@H]1[C@@H]2CC[C@@]2(C)[C@H]1CC[C@]2(C)O [stanozolol] | -5.61% (inactive)
47 | O=C(Nc1ccccc1)OCC(CN1CCCCC1)OC(=O)Nc1ccccc1 (stereo not drawn) [diperodon] | -5.11% (inactive)
48 | Cc1c2oc3c(C)ccc(C(=O)N[C@@H]4C(=O)N[C@H](C(C)C)C(=O)N5CCC[C@H]5C(=O)N(C)CC(=O)N(C)[C@@H](C(C)C)C(=O)O[C@@H]4C)c3nc-2c(C(=O)N[C@@H]2C(=O)N[C@H](C(C)C)C(=O)N3CCC[C@H]3C(=O)N(C)CC(=O)N(C)[C@@H](C(C)C)C(=O)O[C@@H]2C)c(N)c1=O [dactinomycin] | -14.8% (inactive)
49 | COc1nc(N)nc2c1ncn2[C@@H]1O[C@H](CO)[C@@H](O)[C@@H]1O [nelarabine] | 1.12% (inactive)
50 | CC1=C(/C=C/C(C)=C/C=C/C(C)=C/C=O)C(C)(C)CCC1 [retinaldehyde] | 10.4% (inactive)
51 | Nc1ccc(S(=O)(=O)NC(=O)c2ccccc2)cc1 [sulfabenzamide] | -0.81% (inactive)
52 | c1coc(-c2nnc3sc(C4CCCCC4)nn23)c1 [cardionogen-1] | -1.68% (inactive)
53 | Cc1ccc(C[N+](C)(C)C)o1 [5-methylfurmethiodide] | 0.7% (inactive)
